A selection: hits, their analogues and other compounds. The true share with any hit is near 4.6%.
ABHD5 PLIN5 PPI = inhibitors of human ABHD5-perilipin-5 interaction | Q00G26+Q8WTS1 | Split G. princeps luciferase complementation, luminescence, 4 h | inhibition, % at 4 µM | hit rate 0.78% among 360,000 | AID 602281;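 active means inhibition above the mean inhibition across every tested compound plus 3 SD, cut at about 22% in these data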;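 further: 0% = DMSO only wells and the 100% control is not disclosed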
Peg3 prom inh = Peg3 promoter activity inhibition; HeLa PEG-Prom luciferase reporter, luminescence, overnight; inhibition, % at 20 µM; hit rate 1.7% among 360,000; AID 588405;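 active means inhibition of at least 50% at 20 µM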
CF NFkB block = inhibitors of cystic fibrosis induced NF-kB; hit rate 0.86% among 360,000; KKLEB NF-kB-GFP reporter, PAF-induced, GFP fluorescence overnight; inhibition, % at 5 µM; AID 588850;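 active means at least 50% inhibition at 5 µM, scaled per plate between neutral and stimulator controls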;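 further: PAF is a Pseudomonas aeruginosa culture filtrate used as stimulus; plate controls were PAF-stimulated DMSO wells for no effect and unstimulated DMSO wells for full effect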
KKLEB tox = counter-screen for CF NF-kB inhibitors: cytotoxicity; KKLEB CF airway cells viability, ATPlite luminescence, overnight; active compounds read low; cells stimulated with P. aeruginosa culture filtrate; hit rate 0.36% among 360,000; activity change (cytotoxicity), % at 5 µM; AID 602141;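 active means corrected activity change at or below -50% at 5 µM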
HIF-2a block = HIF-2a inhibition | 786-0 RCC cells HIF-2a reporter, luciferase luminescence, overnight | inhibition, % at 18.8 µM | AID 624352 | hit rate 0.72% among 360,000;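 active means inhibition of the luminescence signal of 40% or more relative to plate controls, in a single-dose primary screen at 18.75 µM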
Mdm2-MdmX inh = inhibitors of human Mdm2/MdmX interaction; inhibition, % at 8 µM; hit rate 3% among 330,000; AID 485346; SaOS-2 split-luciferase Mdm2/MdmX complementation, luminescence;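 active means inhibition of at least 50% at 8 µM in the primary screen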
Mdm2 MdmX conf = confirmation of human Mdm2/MdmX interaction inhibitors; Mdm2-MdmX binding, luminescent assay; shares compounds with Mdm2-MdmX inh; inhibition, % at 8 µM; hit rate 55% among 10,000; in the data active means inhibition above about 40%
Full FLuc ctr = counter-screen for Mdm2/MdmX inhibitors: full-length luciferase. shares compounds with Mdm2-MdmX inh. SaOS-2 full-length luciferase counterscreen, luminescence. inhibition, % at 8 µM. hit rate 77% among 6,200;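 active means mean inhibition at 8 µM reaching about 37%, which flags the compound as non-specific, limit read from the data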;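 further: p53-null SaOS-2 cells with luciferase driven by a doxycycline-inducible promoter; compound on cells about two nights before reading with doxycycline added after day one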
The depositor's hits bear a star.

For Cc1cc(C)cc(OCc2nc3ncc(Br)cc3[nH]2)c1 the results were ABHD5 PLIN5 PPI -2, Peg3 prom inh 21, CF NFkB block 35, KKLEB tox -50*, HIF-2a block 18, Mdm2-MdmX inh 81*, Mdm2 MdmX conf 74* and Full FLuc ctr 31.
`CSc1ccccc1NC(=O)CN(C)C(=O)C(C)SCc1nc2sc(C)c(C)c2c(=O)[nH]1` (configuration not stated) gave ABHD5 PLIN5 PPI -3, Peg3 prom inh 17, CF NFkB block 16, KKLEB tox 1 and HIF-2a block 12.
CC(C)C[C@H](NC(=O)c1nc[nH]c1C(=O)NCC(=O)OCc1ccccc1)C(=O)OCc1ccccc1 was read as ABHD5 PLIN5 PPI -10, Peg3 prom inh 15, CF NFkB block 3, KKLEB tox -2, HIF-2a block 8 and Mdm2-MdmX inh 1.
For O=C(N/N=C/c1coc2ccc(Cl)cc2c1=O)c1ccncc1 the results were ABHD5 PLIN5 PPI 9, Peg3 prom inh 0, CF NFkB block 45, KKLEB tox 12, HIF-2a block 22, Mdm2-MdmX inh 60*, Mdm2 MdmX conf 44* and Full FLuc ctr 63*.
Cc1cc(-n2c(SCC(=O)NCCC3=CCCCC3)nc3n[nH]c(C)c3c2=N)ccc1Cl was read as ABHD5 PLIN5 PPI 9, Peg3 prom inh 45, CF NFkB block 22, KKLEB tox -8, HIF-2a block 17 and Mdm2-MdmX inh 36.
Screening O=C(ONC1=NCCCCC1)c1c(F)cccc1F returned ABHD5 PLIN5 PPI 0, Peg3 prom inh 8, CF NFkB block 17, KKLEB tox -10, HIF-2a block 15, Mdm2-MdmX inh 65* and Mdm2 MdmX conf 27.
Screening Fc1cnc(N/N=C/c2ccc(-c3ccc(Br)cc3)o2)nc1N1CCOCC1 returned ABHD5 PLIN5 PPI 6, Peg3 prom inh 10, CF NFkB block -8, KKLEB tox 2, HIF-2a block 11, Mdm2-MdmX inh 59* and Mdm2 MdmX conf 1.
For Cn1c(N)c(C(=O)CSc2nc3ccccc3c(=O)n2Cc2ccccc2)c(=O)n(C)c1=O the results were ABHD5 PLIN5 PPI 1, Peg3 prom inh 33, CF NFkB block 88*, KKLEB tox -72*, HIF-2a block 4, Mdm2-MdmX inh 89*, Mdm2 MdmX conf 44* and Full FLuc ctr 90*.
CCOC(=O)c1cccc(N2CC3CNC(=O)C2(C(=O)OC)N3C)c1 (configuration not stated) was read as ABHD5 PLIN5 PPI 2, Peg3 prom inh -16, CF NFkB block 12, KKLEB tox -12, HIF-2a block 1 and Mdm2-MdmX inh 7.
For Cc1ccc(C(=O)O/N=C(\N)c2ccc(Br)cc2)cc1 the results were ABHD5 PLIN5 PPI 2, Peg3 prom inh -320, CF NFkB block -23, KKLEB tox 18, HIF-2a block -253, Mdm2-MdmX inh 98* and Mdm2 MdmX conf 29.
For CCSc1nc(COC(=O)NC)c(COC(=O)NC)n1C the results were ABHD5 PLIN5 PPI -10, Peg3 prom inh 7, CF NFkB block 20, KKLEB tox -9 and HIF-2a block -1.
`CC1(C)Oc2ccc3ccc(=O)oc3c2/C(=C/Nc2ccc(O)cc2)C1=O` gave ABHD5 PLIN5 PPI -12, Peg3 prom inh 21, CF NFkB block 10, KKLEB tox -3, HIF-2a block 11, Mdm2-MdmX inh 55* and Mdm2 MdmX conf 25.
`COc1ccccc1CN1CCC(CNS(=O)(=O)c2cc(-c3cc(C)no3)ccc2C)CC1` gave ABHD5 PLIN5 PPI 3, Peg3 prom inh 37, CF NFkB block 1, KKLEB tox -12, HIF-2a block 17, Mdm2-MdmX inh 56*, Mdm2 MdmX conf 44* and Full FLuc ctr 75*.
Oc1c(C(c2ccccn2)N2CCC(Cc3ccccc3)CC2)cc(Cl)c2cccnc12 (configuration not stated) was read as Mdm2-MdmX inh 56*, Mdm2 MdmX conf 38 and Full FLuc ctr 33.

Compound activity deposited in PubChem by several laboratories.
